This is part of a sample that, as a whole, favours compounds with a hit. Of some 83,000 tested, about 20% had one in any assay.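 48-hour exposure, single concentration, 96-well plates; percent growth endpoint where 0 means no net growth. Active: below 10.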 A number with no mark means an inactive call. Activity calls are given as the source filed them.
Tests used:
Assay in all cases: NCI-60 one-dose screen, 48 h (100 = growth as untreated, 0 = no growth, -100 = all killed)
Settings in all cases: 10 µM
[1] = tested on: HCT-15 colon
[2] = tested on: HT29 colon
[3] = tested on: SNB-75 CNS
[4] = tested on: SNB-19 CNS
[5] = tested on: U251 CNS
[6] = tested on: PC-3 prostate
[7] = tested on: SK-MEL-5 melanoma
[8] = tested on: UACC-62 melanoma
[9] = tested on: LOX IMVI melanoma
[10] = tested on: SK-MEL-28 melanoma
[11] = tested on: SK-MEL-2 melanoma
[12] = tested on: EKVX NSCLC
[13] = tested on: SN12C renal
[14] = tested on: UO-31 renal
[15] = tested on: TK-10 renal
[16] = tested on: ACHN renal
[17] = tested on: CAKI-1 renal
[18] = tested on: A498 renal
[19] = tested on: CCRF-CEM leukemia
[20] = tested on: MOLT-4 leukemia

SMILES | growth [1] | growth [2] | growth [3] | growth [4] | growth [5] | growth [6] | growth [7] | growth [8] | growth [9] | growth [10] | growth [11] | growth [12] | growth [13] | growth [14] | growth [15] | growth [16] | growth [17] | growth [18] | growth [19] | growth [20]
O=C1CCC(N2Cc3c(NCc4ccc(-c5ccccc5)cc4)cccc3C2=O)C(=O)N1 (stereo not given) | 36.4% | 109% | 85.9% | 56.2% | 49.6% | 50.4% | 67.3% | 75.5% | 80.5% | 91.4% | 101% | 84.2% | 73.8% | 45.3% | 79.1% | 73.2% | 82.8% | 70.5% | 19.9% | 13.4%
COc1ccc(/C=C/C(=O)c2ccc(S(=O)(=O)NCCNc3nc(Nc4ccc(F)cc4)nc(N(C)C)n3)cc2)cc1 | 1.91% (active) | -46.4% (active) | 52.6% | 36.1% | 20.8% | 15.7% | 21.2% | 29.6% | -55.4% (active) | 31.6% | 74.7% | 34.1% | 14.5% | 14% | 70.3% | 16.2% | 27.4% | 47.9% | 16% | 9.26% (active)
COc1cc(C2CC(c3ccccc3)=Nc3c(N)nc(N)nc3N2)ccc1Oc1nc(Nc2ccc(F)cc2)nc(N(C)C)n1 (stereo not given) | 20.8% | 24.7% | 61% | 62.2% | 56.3% | 40.7% | -97.8% (active) | 48.5% | 23.2% | 67.8% | 54.5% | 50.2% | 64.6% | 46.6% | 82.6% | 38.5% | 39.3% | 94.4% | 25.4% | 1.45% (active)
COc1ccc(CN2[C@H](C(=O)NCCCCCCC(=O)NO)Cc3c([nH]c4ccccc34)[C@H]2C2CC2)cc1 | 8.85% (active) | 6.33% (active) | 10.2% | 6.72% (active) | -20.8% (active) | 19.1% | -88% (active) | -68.6% (active) | -100% (active) | 9.84% (active) | -16.7% (active) | 16.8% | 7.85% (active) | 7.67% (active) | -19.7% (active) | 0.712% (active) | 4% (active) | -38.3% (active) | 19.7% | 12.2%
CCOC(=O)C1NN(c2ccc(S(N)(=O)=O)cc2)c2nc3nc(-c4cccs4)cc(-c4cccs4)c3c(=O)n21 (stereo not given) | 88.5% | 73.9% | 66.8% | 96.4% | 84.5% | 80% | 75.5% | 74.8% | 80.7% | 73.1% | 101% | 91.8% | 90.2% | 82.9% | 100% | 64.9% | 59.1% | 120% | – | 78.7%
COc1ccc(OC)c(-c2cc(-c3c[nH]c4ccccc34)nc(N)c2C#N)c1 | 1.05% (active) | -12.6% (active) | -8.84% (active) | 11.6% | -1.3% (active) | 13.1% | -84.8% (active) | -8.1% (active) | -65.8% (active) | 4.59% (active) | -18.3% (active) | 13.7% | 2.5% (active) | -15.5% (active) | 37.4% | 8.49% (active) | 7.28% (active) | 2.72% (active) | 8.99% (active) | 7.55% (active)
CC1=C2C(=C[C@@](C)(COCOCCCl)[C@@H]2O)C(=O)[C@](C)(O)C12CC2 | -38.9% (active) | -11.9% (active) | -53.2% (active) | -24.4% (active) | 1.56% (active) | 0.191% (active) | -62.3% (active) | -87% (active) | -82.2% (active) | -82.7% (active) | -100% (active) | -62.1% (active) | -63% (active) | -44.1% (active) | -1.02% (active) | -48% (active) | -14.7% (active) | -31.5% (active) | – | -12.4% (active)
O=C(NC(=S)N1CCN(c2ncnc3c2cnn3-c2ccccc2)CC1)c1ccc(Cl)cc1 | 52.3% | 79.1% | 2.35% (active) | 28.2% | 38.3% | 47.3% | 76.3% | 68.9% | 14.3% | 82.5% | 88.8% | 62.7% | 28.3% | 40% | 109% | 24.5% | 27.7% | 68.4% | – | 81.6%
Cc1ccc(/C=C/C(=O)c2ccc(S(=O)(=O)NCCNc3nc(Nc4ccc(F)cc4)nc(N(C)C)n3)cc2)cc1 | -46.4% (active) | -55.6% (active) | 81.3% | 44.7% | -57.3% (active) | 12.3% | 29.4% | 32.5% | -100% (active) | 40.5% | 84.5% | 30.7% | -83.9% (active) | 36.8% | 100% | 11.9% | 29.3% | 37.3% | 17.6% | 10.1%
Cc1cc(=O)oc2cc(OCCCCOc3ccc(/C=C/C(=O)Nc4ccc(F)c(Cl)c4)cc3)ccc12 | 97% | 111% | 116% | 93.4% | 95.1% | 99.6% | 85.2% | 92% | 97.6% | 93% | 117% | 96.4% | 96.4% | 86.1% | 112% | 107% | 96% | 108% | – | 93.5%
O=C(c1ccccc1)n1ccc(-c2cc3cc(Br)ccc3oc2=O)n1 | 22.8% | 63.5% | 66.1% | 34.5% | 27.8% | 28.2% | 10.6% | -21.1% (active) | 2.5% (active) | 24.4% | 16.8% | -1.71% (active) | 27.4% | 11.7% | 34.7% | 8.46% (active) | 15.2% | 117% | 4.71% (active) | 14.8%
N#Cc1c(-c2ccc(Cl)cc2)cc(-c2ccccc2)nc1OCc1ccccc1 | 36.1% | 65% | 74.7% | 89.8% | 60.2% | 40.1% | 54% | 62.3% | 65.7% | 86% | 76% | 52.6% | 87.8% | 65.6% | 97.8% | 75% | 73.8% | 118% | 79.9% | 47.8%
Cc1ccc(-c2cc(C(=O)N=Nc3c(O)[nH]c4ccc(Br)cc34)c3ccccc3n2)cc1 | 8.77% (active) | 42.1% | 102% | 61.1% | 21.7% | 52.9% | 96.7% | 60.6% | 25.3% | 84.4% | 104% | 60.6% | 48.6% | 52.2% | 119% | 52.3% | 73.6% | 125% | 26.8% | 14.9%
O=C(CSc1nnc(-c2ccc3nc(-c4ccccc4)[nH]c3c2)o1)Nc1ccc(Br)cc1 | 38.1% | 64.9% | 99.1% | 49.7% | 11.5% | 61.4% | 86.9% | 59.8% | -4.8% (active) | 76.9% | 81.2% | 81.4% | 45.8% | 74.4% | 81.3% | 63% | 76.2% | 101% | 39.4% | 16.8%
COC(=O)C(Cc1ccc(O)c(O)c1)NC(=O)C(CSC/C=C(\C)CCCC(C)CCCC(C)CCCC(C)C)NC(C)=O (stereo not given) | 15.5% | 40.5% | 42.8% | 10.8% | 4.85% (active) | 2.28% (active) | 36.8% | 13% | 19.7% | 25.1% | 74.5% | 47% | 26.3% | 43.7% | 45.3% | 31.4% | 28.4% | 102% | – | 7.78% (active)
